Reference: PubChem BioAssay (NCI)
Compounds without any hit were thinned out: in the full panel of roughly 83,000, 20% have a hit.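 Step 1: grow cells in 96-well plates. Step 2: add test compound at a single concentration. Step 3: incubate 48 h. Step 4: record percent growth.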 The source made the active and inactive calls. How the source made its calls: active means growth percent below 10; inactive means the rest. Where a SMILES comes first, the peptide text is derived from it. [ ]: non-standard residue; d: D form. ξ: configuration not given here. ξD = NC(CC(=O)O)C(=O)O

Columns and labels:
Test in all cases: NCI-60 one-dose screen, 48 h (100 = growth as untreated, 0 = no growth, -100 = all killed)
[1] = tested on: HCT-15 colon; details: 10 µM unless noted
[2] = tested on: HT29 colon; details: 10 µM unless noted
[3] = tested on: SNB-75 CNS; details: 10 µM unless noted
[4] = tested on: SNB-19 CNS; details: 10 µM unless noted
[5] = tested on: UACC-62 melanoma; details: 10 µM unless noted
[6] = tested on: SK-MEL-28 melanoma; details: 10 µM unless noted
[7] = tested on: SN12C renal; details: 10 µM unless noted
[8] = tested on: UO-31 renal; details: 10 µM unless noted
[9] = tested on: TK-10 renal; details: 10 µM unless noted
[10] = tested on: ACHN renal; details: 10 µM unless noted
[11] = tested on: CAKI-1 renal; details: 10 µM unless noted
[12] = tested on: A498 renal; details: 10 µM unless noted
[13] = tested on: CCRF-CEM leukemia; details: 10 µM unless noted
[14] = tested on: MOLT-4 leukemia; details: 10 µM unless noted
[15] = tested on: U251 CNS; details: 10 µM unless noted
[16] = tested on: PC-3 prostate; details: 10 µM unless noted
[17] = tested on: SK-MEL-5 melanoma; details: 10 µM unless noted
[18] = tested on: LOX IMVI melanoma; details: 10 µM
[19] = tested on: EKVX NSCLC; details: 10 µM unless noted
[20] = tested on: SK-MEL-2 melanoma; details: 10 µM unless noted

Measured: growth

CCCCCCCCCCCCNCCCc1ccccc1
inactive: [1] 23.9% | [3] 64.7% | [4] 92.2% | [5] 57.2% | [6] 73.4% | [7] 62.9% | [8] 60.8% | [9] 104% | [10] 78.1% | [11] 93% | [12] 76.5% | [13] 48.9% | [14] 54.8%
active: [2] 7.89%

S=C(SSC(=S)N1CCOCC1)N1CCOCC1
inactive: [1] 91.2% | [3] 104% | [4] 111% | [15] 58.1% | [16] 77.6% | [17] 73.2% | [5] 68.7% | [18] 78.9% | [6] 106% | [19] 95.3% | [7] 99.7% | [8] 76.9% | [9] 95.7% | [10] 98.3% | [11] 79.1% | [12] 90.6% | [13] 21.9% | [14] 93.6%

CCCOS(=O)(=O)c1ccccc1
inactive: [1] 102% | [2] 110% | [4] 103% | [15] 106% | [16] 92.1% | [17] 112% | [5] 102% | [18] 103% | [20] 114% | [19] 110% | [7] 103% | [8] 83.3% | [9] 102% | [10] 102% | [12] 100% | [14] 107%
active: [13] 6.52%

CCOC(=O)NC(/C=C/c1ccccc1)NC(=O)OCC
inactive: [1] 105% | [3] 96.6% | [4] 98.4% | [15] 94.5% | [16] 96.9% | [17] 106% | [5] 97.7% | [18] 99.8% | [6] 105% | [20] 104% | [7] 99% | [8] 91.2% | [9] 100% | [10] 109% | [11] 94.5% | [12] 89.3% | [13] 98.4% | [14] 98.7%

O=[N+]([O-])c1ccc(C(Br)c2ccc([N+](=O)[O-])cc2)cc1
inactive: [1] 57.8% | [2] 72.7% | [4] 106% | [15] 88.6% | [16] 61.8% | [17] 68.1% | [5] 79.5% | [6] 105% | [20] 97.6% | [19] 109% | [7] 54.9% | [8] 47.4% | [9] 97.5% | [10] 98.3% | [11] 92.2% | [12] 101% | [13] 16.3% | [14] 12.5%
active: [18] -40.1%

O=C1/C(=C/c2ccccc2)CCC/C1=C\c1ccccc1
inactive: [1] 81.5% | [3] 95.9% | [4] 94.6% | [15] 66.2% | [16] 88.9% | [17] 86.7% | [5] 82.6% | [18] 28.8% | [6] 98.5% | [20] 99.7% | [19] 96.1% | [7] 93.2% | [8] 88.1% | [9] 104% | [11] 84.3% | [12] 84.6% | [13] 76.3% | [14] 73%

C1=C(c2ccccc2)c2ccccc2C1
inactive: [1] 87.6% | [2] 105% | [3] 90.9% | [15] 108% | [16] 82.6% | [17] 108% | [18] 89.7% | [6] 116% | [20] 94.4% | [19] 90.5% | [8] 68.8% | [9] 119% | [10] 81.7% | [11] 76.4% | [12] 68.5% | [14] 92.4%

N#C/C(=N\Nc1ccc(Cl)cc1)C(=O)C1CC1
active: [17] 0.976%
inactive: [1] 53.9% | [2] 67.6% | [3] 56.5% | [15] 40.5% | [16] 54.3% | [5] 32.1% | [18] 67.2% | [6] 53.9% | [20] 11.8% | [19] 32.2% | [7] 41.4% | [9] 52.9% | [10] 69.1% | [11] 49.1% | [12] 43.4% | [13] 64.3% | [14] 79.8%

Cc1ccc(NC2=CC(=O)C(=O)c3ccccc32)cc1
inactive: [1] 11.2% | [4] 28.4% | [15] 15.4% | [16] 28% | [19] 73% | [9] 42.4% | [10] 21.9% | [11] 35.5% | [12] 63.2% | [13] 27% | [14] 28.7%
active: [3] -18.7% | [17] -98.4% | [5] -33.9% | [18] 0.472% | [6] -23.5% | [7] -39.2% | [8] -18.4%

CC1(C)N=c2cc3c(cc2N1c1ccc(Cl)cc1)=Nc1ccccc1N3c1ccc(Cl)cc1
active: [3] 1.77% | [16] 7.55% | [8] -37.1% | [13] -25.3% | [14] -32.2%
inactive: [1] 33.2% | [4] 66.5% | [15] 39.3% | [17] 37.8% | [5] 69.1% | [18] 40.5% | [6] 86.6% | [19] 52.9% | [7] 75.7% | [9] 65.2% | [10] 40.2% | [11] 44.2% | [12] 26.7%

Cc1ccc2cccc(OC(=O)Nc3cccc(C(F)(F)F)c3)c2n1
inactive: [1] 50.9% | [2] 56.2% | [3] 87.5% | [4] 72.1% | [17] 86.4% | [5] 60.8% | [7] 61.5% | [8] 35.8% | [9] 83% | [10] 36.4% | [11] 35.4% | [12] 66.3% | [14] 40.4%

C(=N\Nc1ccc2ccccc2n1)/c1ccccn1
inactive: [1] 28.5% | [2] 32.1% | [4] 21.3% | [15] 10.1% | [18] 15.1% | [20] 39.5% | [19] 20.7% | [7] 17.7% | [9] 48% | [12] 26.7% | [13] 16.9%
active: [17] -10.8% | [5] -14.4% | [8] -29.8% | [10] 7.28% | [11] 2.92% | [14] 6.6%

Cc1cc(=O)oc2cc(O)cc(O)c12
inactive: [1] 108% | [3] 98.2% | [4] 104% | [15] 107% | [16] 100% | [17] 99.5% | [5] 102% | [18] 97.9% | [6] 101% | [20] 107% | [19] 99.3% | [7] 102% | [8] 83.5% | [9] 97.8% | [11] 94.6% | [12] 117% | [13] 107% | [14] 99.8%

CN(C)CC(C)(CN(C)C)C(=O)/C=C/c1c(Cl)cccc1Cl
inactive: [2] 12.2% | [3] 64.5% | [15] 40.4% | [16] 46.2% | [17] 56.3% | [5] 20.1% | [20] 79.7% | [7] 50.9% | [11] 52.7% | [12] 119%
active: [1] -65.6% | [18] -100% | [19] 5.55% | [9] -8.98% | [10] -100% | [13] -4.65% | [14] -19.3%

NCC(=O)NC(CC(=O)O)C(=O)O (centres undefined) (H-Gly-[ξD]-OH)
inactive: [1] 105% | [2] 98.2% | [3] 98.6% | [15] 103% | [16] 86.7% | [17] 101% | [5] 91.4% | [18] 103% | [6] 104% | [20] 111% | [19] 94.7% | [7] 99% | [9] 97.7% | [10] 106% | [11] 89.8% | [12] 105% | [13] 79.3% | [14] 109%

O=C1c2ccccc2C(=O)c2c(O)c(Cl)cc(O)c21
inactive: [1] 81.9% | [3] 96% | [4] 93.1% | [15] 38% | [16] 77% | [17] 108% | [5] 81.3% | [18] 50.9% | [6] 103% | [20] 124% | [19] 98.3% | [7] 96.5% | [8] 79.8% | [9] 89.4% | [10] 92.1% | [11] 95.1% | [12] 91% | [13] 64.3% | [14] 75.9%

Nc1nc2ncc(CNc3ccc(C(=O)NC(CCC(=O)NC(CCC(=O)NC(CCC(=O)NC(CCC(=O)NC(CCC(=O)O)C(=O)O)C(=O)O)C(=O)O)C(=O)O)C(=O)O)cc3)nc2c(=O)[nH]1 (centres undefined)
inactive: [1] 103% | [2] 107% | [3] 107% | [15] 110% | [16] 100% | [17] 94.7% | [5] 94.5% | [18] 100% | [6] 110% | [20] 118% | [19] 95.9% | [7] 101% | [9] 119% | [10] 110% | [11] 89.7% | [12] 116% | [13] 102% | [14] 107%
